GALK inhibitor = inhibitors of human galactokinase; 270,000 compounds, 0.007% hits; Purified GALK, Kinase-Glo residual ATP luminescence; AID 1868; P51570; Potency, µM (doses to about 57.5 µM), most hits filed as inhibitors
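Quantitative HTS: GALK 5 nM, ATP 35 uM, galactose 100 uM, 1 h room temperature, then luciferase-based ATP detection.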
Six1-Eya2 blk = inhibitors of human Six1/Eya2 interaction; activity change, % (no concentration beside the values); AlphaScreen GST-Six1/His-Eya2 binding, biochemical; stronger effect = lower value; Q15475+O00167; 360,000 compounds, 0.56% hits; in the data active means activity change below about -65%; inconclusive means mostly about -30% to -63%
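Six1/Eya2 binding was read as AlphaScreen signal after compounds were pinned into GST-Six1 plus His-tagged Eya2 (5X stock 250/500 nM) in pH 8.0 Tris/NaCl/TCEP buffer, beads added, then incubated 1 h, 37 C, dark.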
rTrxR1 inhibitor = inhibitors of rat thioredoxin reductase 1. Potency, µM (highest dose often 114 µM), actives largely listed as inhibitors. 390,000 compounds, 1% hits. O89049. recombinant rTrxR1, NADPH fluorescence consumption, selenite substrate. AID 588453; further: nearly all actives have a fitted effect of over 65% in size
Target sequence (O89049 whole entry, looked up): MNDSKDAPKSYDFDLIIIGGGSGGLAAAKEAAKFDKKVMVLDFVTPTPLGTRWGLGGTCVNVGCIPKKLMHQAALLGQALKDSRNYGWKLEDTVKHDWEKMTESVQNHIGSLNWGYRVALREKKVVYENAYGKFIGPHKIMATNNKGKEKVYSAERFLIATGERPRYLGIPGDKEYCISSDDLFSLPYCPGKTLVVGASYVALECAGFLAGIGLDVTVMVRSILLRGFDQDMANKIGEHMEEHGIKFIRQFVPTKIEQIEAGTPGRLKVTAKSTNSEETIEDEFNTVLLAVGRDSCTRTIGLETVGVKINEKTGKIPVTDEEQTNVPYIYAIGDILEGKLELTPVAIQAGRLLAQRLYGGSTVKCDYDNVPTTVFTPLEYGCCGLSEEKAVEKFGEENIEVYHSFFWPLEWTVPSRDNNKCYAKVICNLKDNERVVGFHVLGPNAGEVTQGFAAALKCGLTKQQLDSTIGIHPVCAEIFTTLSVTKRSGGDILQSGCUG
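Rat TrxR1 (90 nM in the dispensed reagent) was pre-reduced with 400 uM NADPH for 5 min at room temperature, then incubated with compound for 15 min. After 400 uM selenite was added, NADPH fluorescence (Ex 340/Em 450 nm) was followed for 8 min.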
TrxR1 substrate = substrates of rat thioredoxin reductase 1 | AID 588456 | Potency, µM (titrated, usually from 114 µM) | 390,000 compounds, 0.01% hits | purified TrxR1 substrate turnover, NADPH consumption readout; further: nearly all actives have a fitted effect of over 50% in size
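Rat TrxR1, dispensed at 90 nM, was prereduced with 400 uM NADPH (final) for 5 min at ~22 deg C, then incubated with compound 15 min before 400 uM selenite. A first-read NADPH fluorescence drop versus no-compound background flagged substrates.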
Eya2 phos inh = inhibitors of human Eya2 phosphatase activity | AID 488837 | Potency, µM (top dose mostly 76.9 µM), most hits filed as inhibitors | 330,000 compounds, 0.006% hits | O00167 | recombinant Eya2, OMFP fluorescence dephosphorylation (OMFP is methylfluorescein phosphate)
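Eya2 (0.2 uM) preincubated 10 min at ambient with compound, then OMFP substrate added at 50 uM; 10 min reaction in 50 mM HEPES pH 7.5, 50 mM NaCl, 5 uM MgCl2, 0.05% BSA, 1 mM DTT. Fluorescence read at Ex 485/Em 525 nm.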
CtBP-E1A blk = inhibitors of CtBP/E1A interaction; AlphaScreen GST-E1A/His-CtBP binding, 1536-well; stronger effect = lower value; activity change, % (no concentration beside the values); 340,000 compounds, 0.49% hits; AID 651724; in the data active means activity change below about -65%; inconclusive means mostly about -30% to -63%
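GST-E1A and His-tagged CtBP (125 nM each as 5X stock) were preincubated with pin-transferred compound for 2 h at 37 °C in the dark, then glutathione donor and nickel acceptor beads were added for 1 h before AlphaScreen reading.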
Numbers stand for hits; [ ] = dose if it differs, or a comment. Rows were chosen to be rich in hits. Some 1.5% of all compounds tested hit in one or more screens of this group. Unless noted, the call rests on the fitted dose curve; in most records, active means well fitted curve in the direction sought with a large enough effect; inconclusive means small, poorly fitted or top-dose-only effect, or another doubt; inactive means no such curve, though single readings can be large; an effect the other way counts as inactive or inconclusive.

For Cc1c(Cl)cccc1NC(CC(=O)c1ccccc1)C(=O)OCC(=O)c1cccs1 (stereo not given) the results were GALK inhibitor inactive, Six1-Eya2 blk inactive, rTrxR1 inhibitor 40µM, TrxR1 substrate inactive, Eya2 phos inh inactive and CtBP-E1A blk inactive.
For O=C(O)COc1ccccc1/C=N/NC(=O)c1cc(-c2ccccc2)nc2ccccc12 the results were Six1-Eya2 blk inactive, rTrxR1 inhibitor inactive, TrxR1 substrate inactive, Eya2 phos inh inactive and CtBP-E1A blk inactive.
COc1cc(C)ccc1OCCSc1nc2ccc(NC(=O)c3ccccc3F)cc2s1 was read as rTrxR1 inhibitor inactive and TrxR1 substrate inactive.
Cn1nnnc1SCCCNCc1cc(Cl)ccc1OCc1ccccc1 was read as rTrxR1 inhibitor inactive and TrxR1 substrate inactive.
CC(C)(C)c1ccc(NS(=O)(=O)c2ccc(N)cc2)cc1 was read as GALK inhibitor inactive, Six1-Eya2 blk inactive, rTrxR1 inhibitor inactive, TrxR1 substrate inactive, Eya2 phos inh inactive and CtBP-E1A blk inactive.
For Cc1nnnn1/C(=C\c1ccccc1)C(=O)OCC(=O)NC(C)(C)C the results were GALK inhibitor inactive, Six1-Eya2 blk inactive, rTrxR1 inhibitor 50µM, TrxR1 substrate inactive, Eya2 phos inh inactive and CtBP-E1A blk inactive.
For N#Cc1ccc(/C=C/C(=O)c2cccnc2)cc1 the results were GALK inhibitor inactive, Six1-Eya2 blk inactive, rTrxR1 inhibitor 22.4µM, TrxR1 substrate inactive and Eya2 phos inh inactive.
COc1cc(NS(=O)(=O)c2cc3c(cc2C)N(C)CCO3)cc(OC)c1OC was read as rTrxR1 inhibitor inactive and TrxR1 substrate inactive[11.4 µM].
For O=c1[nH]c(-c2ccc(-c3cccc(Cl)c3)o2)nc2ccccc12 the results were rTrxR1 inhibitor 50.1µM, TrxR1 substrate inactive and Eya2 phos inh inactive.
Screening O=C(O)CCc1nnc2cnc3ccccc3n12 returned rTrxR1 inhibitor inactive and TrxR1 substrate inactive.
Screening CCOC(=O)/C=C/C(=O)Nc1cccc([N+](=O)[O-])c1 returned GALK inhibitor inactive, Six1-Eya2 blk inactive, rTrxR1 inhibitor 4µM, TrxR1 substrate inactive, Eya2 phos inh inactive and CtBP-E1A blk inactive.
`C(=Nc1ccc2ccccc2n1)c1ccccn1` gave rTrxR1 inhibitor inactive and TrxR1 substrate inactive.
O=C(CCNc1ccc(F)cc1)c1cccc([N+](=O)[O-])c1 was read as GALK inhibitor inactive, Six1-Eya2 blk inactive, rTrxR1 inhibitor 3.5µM, TrxR1 substrate inactive, Eya2 phos inh inactive and CtBP-E1A blk inconclusive.
For O=C1/C(=C/c2cccs2)SC(=S)N1NS(=O)(=O)c1ccccc1 the results were GALK inhibitor inactive, Six1-Eya2 blk inactive, rTrxR1 inhibitor inactive, TrxR1 substrate inactive, Eya2 phos inh inactive and CtBP-E1A blk inactive.
Screening COc1ccc(Cl)cc1NC(=O)c1c(NCc2ccc(C)o2)sc2c1CCCCC2 returned rTrxR1 inhibitor inconclusive and TrxR1 substrate inactive.
For Cc1ccc(-c2cc(C(=O)Nc3ccccn3)c3ccccc3n2)o1 the results were GALK inhibitor inactive, Six1-Eya2 blk inactive, rTrxR1 inhibitor inactive, TrxR1 substrate inactive, Eya2 phos inh inactive and CtBP-E1A blk inactive.
`O=C(NC(NC1CCS(=O)(=O)C1)C(=O)c1cccs1)c1ccccc1` (stereo not given) gave GALK inhibitor inactive, Six1-Eya2 blk inactive, rTrxR1 inhibitor inactive, TrxR1 substrate inactive, Eya2 phos inh inactive and CtBP-E1A blk inactive.
`O=C(CSc1n[nH]c(=O)[nH]c1=O)Nc1ccc2c(c1)C(=O)c1ccccc1C2=O` gave GALK inhibitor inactive, Six1-Eya2 blk -72, rTrxR1 inhibitor inactive, TrxR1 substrate inactive, Eya2 phos inh inactive and CtBP-E1A blk -85.
`CC1CCC(Nc2nc3c(-c4cccc(C(F)(F)F)c4)nnn3c3ccccc23)CC1` (stereo not given) gave rTrxR1 inhibitor inactive and TrxR1 substrate inactive.
`CN(C)c1ccc(CNC(=O)C2CCN(S(=O)(=O)c3ccc4[nH]c(=O)ccc4c3)CC2)cc1` gave rTrxR1 inhibitor inactive and TrxR1 substrate inactive.
CCc1ccc(NC(=O)CC2C(=O)N(c3cccc(C)c3)C(=O)N2Cc2cccs2)cc1 (stereo not given) was read as rTrxR1 inhibitor inactive and TrxR1 substrate inactive.

Compound activity deposited in PubChem by National Center for Advancing Translational Sciences (NCATS).
